How the values were obtained:
[1] = target: Tumor necrosis factor receptor superfamily member 10B (Homo sapiens) (UniProt O14763); experiment: viability loss of caspase-8 NB7 cells with TRAIL – with/without TRAIL, luminescence panel, confirmation (AID 651596); settings: NB7 neuroblastoma + caspase-8, TRAIL sensitization, NB7 Caspase-8, with TRAIL, mean of runs, at 10 µM, stronger effect = higher value
[2] = as above; settings: NB7 neuroblastoma + caspase-8, without TRAIL, NB7 Caspase-8, without TRAIL, mean of runs, at 10 µM

Chain of Tumor necrosis factor receptor superfamily member 10B (Homo sapiens) (O14763 whole entry, looked up): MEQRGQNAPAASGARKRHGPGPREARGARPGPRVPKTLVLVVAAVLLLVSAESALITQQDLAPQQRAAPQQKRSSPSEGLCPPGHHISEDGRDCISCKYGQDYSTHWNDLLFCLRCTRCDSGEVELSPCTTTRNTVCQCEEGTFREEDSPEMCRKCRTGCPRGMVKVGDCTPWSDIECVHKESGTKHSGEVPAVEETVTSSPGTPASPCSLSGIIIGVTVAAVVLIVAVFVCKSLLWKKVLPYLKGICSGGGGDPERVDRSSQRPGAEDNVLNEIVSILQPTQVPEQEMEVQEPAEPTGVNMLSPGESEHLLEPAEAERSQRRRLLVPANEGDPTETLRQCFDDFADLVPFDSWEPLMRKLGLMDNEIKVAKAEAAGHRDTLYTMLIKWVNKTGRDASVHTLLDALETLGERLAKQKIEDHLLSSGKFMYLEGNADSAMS

Structure (SMILES) | activity [1] | activity [2]
O=C(N/N=C/C=C/c1ccccc1)c1cc2c(ccc3ccccc32)o1 | 62.1% | 56.4%
Cc1ccc(NC(=O)COc2ccccc2[N+](=O)[O-])nc1 | 60.5% | 62.8%
CCOC(=O)N1CCN(C(=O)c2ccc(Cn3c(=S)[nH]c4ccc(Br)cc4c3=O)cc2)CC1 | 73.5% | 58.9%
O=C(/C=C/c1ccco1)Nc1ccccc1C(=O)O | 45.1% | 42.1%
CCOc1ccc(OCc2cccc(C(=O)N3CCOCC3)c2)cc1 | 58.8% | 55.5%
Cc1cc(NC2CCCC2)n2ncc(-c3ccccc3)c2n1 | 69.1% | 69.1%
COc1ccc2[nH]c3c(NCCC4=CCCCC4)ncnc3c2c1 | 35.8% | 44.1%
COc1ccc(NC(=O)c2cc3ccc(O)cc3o/c2=N\O)cc1 | 77.8% | 77.1%
Cc1ccc(-c2cc3nc4c(c(=O)n3[nH]2)CCCC4)cc1 | 55.2% | 54.7%
COc1ccc(/C(N)=N/OC(=O)c2ccc3ccccc3c2)cc1OC | 99% | 98%
COC(=O)C1=C(C(=O)OC)[C@@H]2N(Cc3ccccc3)c3ccccc3[C@@]23C[C@@H](C(=O)OC)N(C(=O)c2cccs2)C3=N1 | 17.8% | -45.8%
Cc1cc(NCCCn2ccnc2)n2ncc(-c3ccc(Cl)cc3)c2n1 | 45.8% | 48.5%
O=C(NC(=S)Nc1nc2ccccc2s1)c1cccs1 | 83.1% | 75.6%
Cc1ccc(N2Cc3ccccc3C2=O)cc1 | 64.7% | 59.3%
COc1cccc2cc(-c3nc4ccccc4[nH]3)c(=O)oc12 | 64.5% | 61.1%
CC(C)(C)c1ccc(NC(=O)c2ccsc2)cc1 | 73.7% | 71.9%
O=C(CSc1nnc(-c2ccc(O)cc2)o1)Nc1cccc(O)c1 | 50.6% | 55.7%
CCc1cc2c(COC(=O)CCNS(=O)(=O)c3cccc(C(F)(F)F)c3)cc(=O)oc2cc1O | 23.9% | 3.52%

Structure (SMILES) | activity [1] | activity [2]
COc1cccc(-c2noc(-c3ccc4c(c3)OCO4)n2)c1 | 65.7% | 62.5%
Cc1ccc(-n2nnc(-c3nccn3C)n2)cc1 | 74.7% | 77.1%
C#CCSc1nnc(CSc2nc3ccccc3s2)n1-c1ccccc1 | 95.3% | 94.8%
COc1ccc(NC(=O)c2cccc3c2C(=O)c2ccc(-c4ccc(F)cc4OCc4ccccc4)cc2S3(=O)=O)cc1 | 20.6% | 31.4%
CCC(COC)Oc1cc(NCc2ccccc2)c2ncn(C(C)C)c2c1 (stereo not given) | -8.03% | -13.1%
CN(C)S(=O)(=O)c1ccc(-c2cn3ccccc3n2)cc1 | 66.2% | 73.5%
O=C(CCS(=O)(=O)c1ccccc1)Nc1ccc(-c2nc3ccccc3s2)cc1 | 58% | 42.8%
c1ccc2oc(-c3csc(N4CCOCC4)n3)cc2c1 | 67.7% | 51.3%
N/C(=N\OC(=O)c1ccc(Cl)cc1)c1ccn[nH]1 | 94.7% | 91%
Nc1c(N(C(=O)Nc2ccc(Cl)c(Cl)c2)C2CCCC2)c(=O)[nH]c(=O)n1Cc1ccccc1 | 46.5% | 46%
CCN(CC)c1ccc(NC(=O)c2ccco2)cc1 | 53.6% | 50.3%
N#Cc1ccccc1N/C=C/C(=O)c1ccc(Cl)cc1 | 48.7% | 53.1%
Fc1ccc(-c2nnc(-c3ccc(Cl)cc3Cl)o2)cc1 | 85.4% | 84.5%
C/C(=N\NC(=O)c1ccc2c(c1)OCO2)c1ccco1 | 53.5% | 57.3%
O=C(Nc1ccc2c(c1)OCCO2)c1ccccc1 | 53.7% | 54.6%
Cc1cccc(CS(=O)(=O)c2ncc(Cl)c(C(=O)Nc3nnc(C(C)C)s3)n2)c1 | 93.5% | 86.1%
CN1C(=O)c2ccccc2C(C(=O)NCCCN2CCCC2)C1c1c[nH]c2ccccc12 (stereo not given) | 45.5% | 55.5%

Reference: PubChem BioAssay
